Experimental data published in paper PMC3218832.

The sequences below were run against C-Rel subunit;p50 subunit (Homo sapiens;Homo sapiens, UniProt Q04864;P19838 1-285;7-356) (assay: protein binding microarray; high values mean tight binding). Conditions: dsDNA, one strand shown.

Sequence	binding signal [z-score]
CAAGGAGCCCC	0.121
CGGTAGCCCCT	0.38
CAGTAAATCCT	-1.01
AGGTTCGCCCT	-1.03
GAGAGATTCCC	0.909
GAGGGCCTCCT	-1.21
CAGAAGGCCCC	-0.241
AAAAATCCCCT	2.19
AAATTGTCCCT	1.14
AGAAACTTCCC	0.576
AGGAGAACCCT	-0.871
GAATTTGTCCC	1.27
AAGATGCCCCC	1.03
GAAGGCATCCT	-1.72
CAGATAGCCCT	-1.23
GAAGGCGTCCC	-0.0533
GGGTTACTCCC	0.398
GAGAAGCCCCT	0.87
GGAAGAGCCCT	-0.606

Sequence	binding signal [z-score]
GGAGGAGTCCC	0.717
CGATTAATCCC	-0.0218
AAGGTATTCCT	-0.255
CAAGGTATCCC	-0.834
AAGAATCCCCC	1.79
GAATAACTCCT	-0.82
CGAGAATCCCT	0.277
AAGGTCCCCCC	1.34
GAAGGCCCCCC	0.408
CAAAAACCCCT	1.37
AAGTGAACCCT	-1.27
AAAGGGATCCC	-0.213
CGGAAATCCCT	1.21
GGAGGTACCCT	-0.0429
CAGGGGACCCT	-0.293
CAATGGTTCCT	-0.994
CAGAGCACCCT	-1.15
CAAGTGGCCCT	-1.14
CAAGTCACCCC	-0.183

What follows are sequences tested against T1, C-Rel subunit;p52 subunit (Homo sapiens;Homo sapiens, UniProt Q04864;Q00653 1-285;4-332) in the same assay as above. Conditions: dsDNA, one strand shown.
T1 sequence 1: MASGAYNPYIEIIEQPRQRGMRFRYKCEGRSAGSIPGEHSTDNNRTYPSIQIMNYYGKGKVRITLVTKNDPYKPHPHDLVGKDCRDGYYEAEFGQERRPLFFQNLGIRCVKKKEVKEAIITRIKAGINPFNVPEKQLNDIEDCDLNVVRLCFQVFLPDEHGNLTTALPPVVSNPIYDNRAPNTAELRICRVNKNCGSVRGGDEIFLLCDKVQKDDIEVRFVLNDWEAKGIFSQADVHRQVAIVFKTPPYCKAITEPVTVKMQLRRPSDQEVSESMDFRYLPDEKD
T1 sequence 2: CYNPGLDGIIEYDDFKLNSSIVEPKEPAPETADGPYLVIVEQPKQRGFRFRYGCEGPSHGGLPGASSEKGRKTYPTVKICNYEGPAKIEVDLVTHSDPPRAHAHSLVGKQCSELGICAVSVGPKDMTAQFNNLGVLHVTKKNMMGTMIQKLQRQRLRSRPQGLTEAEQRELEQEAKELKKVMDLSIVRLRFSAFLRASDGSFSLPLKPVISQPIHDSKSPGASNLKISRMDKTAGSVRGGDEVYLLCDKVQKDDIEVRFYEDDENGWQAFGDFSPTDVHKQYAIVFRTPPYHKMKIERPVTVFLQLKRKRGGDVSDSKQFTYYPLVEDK

Sequence	binding signal [z-score]
CAAGGAGCCCC	-0.176
CGGTAGCCCCT	0.45
CAGTAAATCCT	-0.81
AGGTTCGCCCT	-0.838
GAGAGATTCCC	0.551
GAGGGCCTCCT	-0.843
CAGAAGGCCCC	-0.183
AAAAATCCCCT	3.19
AAATTGTCCCT	1.11
AGAAACTTCCC	0.741
AGGAGAACCCT	-0.624
GAATTTGTCCC	0.573
AAGATGCCCCC	0.633
GAAGGCATCCT	-1.14
CAGATAGCCCT	-0.828
GAAGGCGTCCC	-0.265
GGGTTACTCCC	0.657
GAGAAGCCCCT	0.78
GGAAGAGCCCT	-0.318

Sequence	binding signal [z-score]
GGAGGAGTCCC	0.541
CGATTAATCCC	-0.299
AAGGTATTCCT	-0.012
CAAGGTATCCC	-0.451
AAGAATCCCCC	1.99
GAATAACTCCT	-0.791
CGAGAATCCCT	0.32
AAGGTCCCCCC	0.964
GAAGGCCCCCC	0.0615
CAAAAACCCCT	2.28
AAGTGAACCCT	-0.88
AAAGGGATCCC	-0.202
CGGAAATCCCT	1.56
GGAGGTACCCT	0.0544
CAGGGGACCCT	-0.0494
CAATGGTTCCT	-0.857
CAGAGCACCCT	-0.736
CAAGTGGCCCT	-0.793
CAAGTCACCCC	-0.366
